In PubChem BioAssay AID1063 (University of Pittsburgh Molecular Library Screening Center, 2008):
Screen size: about 200,000 compounds; about 18,000 (9%) were called active. The sample holds actives, similar compounds and a random draw of the others, so the mix is not that of the screen. Unmarked numbers belong to inactive results. Rule as the data show it: active = inhibition above about 50%; inactive = the rest.

Assay: Leishmania major promastigote growth inhibition, primary screen (AID 1063);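 also: promastigotes grown with compound for 44 hours at 28 °C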
Details: Leishmania major promastigotes, resazurin fluorescence viability; at 10 µM; stronger effect = higher value
With `Cc1nc(-c2ccccc2)sc1C(=O)/C=C/c1ccccc1` the inhibition was 48.9%.
With `O=[N+]([O-])c1ccc2c(c1)C(N1CCOCC1)/C(=C/C1(O)CCCCC1)O2` (stereo not drawn) the inhibition was -7.12%.
With `CCc1nnc(NC(=O)CCC(=O)NCc2ccccc2OC)s1` the inhibition was -6.69%.
`COC(=O)c1ccc(NC(=O)CSc2nnc(-c3ccncc3)n2C)cc1` gave an inhibition of 5.08%.
`COc1cc(CNc2ncn[nH]2)ccc1OCc1ccccc1C` gave an inhibition of -5.58%.
In the case of `Cc1onc(-c2ccccc2Cl)c1C(=O)OCC(=O)c1ccccc1`, the inhibition was 88% (active).
`Cc1cc(C(=O)N/N=C/c2ccc(N3CCOCC3)cc2)c(C)o1` gave an inhibition of 7.7%.
Molecule `Cc1ccc(C(=O)N2CC(=O)Nc3ccccc32)o1` has an inhibition of -0.84%.
For `CN(C)/N=C/c1cn(-c2ccccc2)nc1-c1cccnc1`, the inhibition was 13.5%.
In the case of `CC(=O)c1ccc(N=C2SCCCN2C(=O)C2CCCCC2)cc1`, the inhibition was 85.8% (active).
In the case of `Cc1cccc2nc(CSc3nc4[nH]ncc4c(=O)n3-c3cccc(Cl)c3)cc(=O)n12`, the inhibition was 56.1% (active).
With `O=C(NNC(=O)c1ccccc1[N+](=O)[O-])Nc1ccccc1C(F)(F)F` the inhibition was 0.59%.
With `CCOC(=O)Cc1csc(NC(=O)CSc2nc(C)cc(=O)[nH]2)n1` the inhibition was -12.1%.
For `COc1ccc(C)cc1NC(=S)Nc1ccccc1SC`, the inhibition was 5.88%.
Molecule `COc1cccc(NC(=O)CC(c2ccc(OC(C)C)cc2)c2ccccc2OC)c1` (stereo not drawn) has an inhibition of -2.29%.
Molecule `Cc1cc(C)nc(NNC2=CC(=O)CC(C)(C)C2)n1` has an inhibition of -7.56%.
In the case of `CC(C)C(C)(C#N)NC(=O)CSc1nncn1-c1ccccc1` (stereo not drawn), the inhibition was -0.78%.
Work on `CNC(=S)NNC(=O)c1cccn(Cc2ccccc2)c1=O` yielded an inhibition of -2.81%.
Work on `Cc1nc(N2CCCCC2)sc1C=O` yielded an inhibition of 6.31%.
`CCn1nc(C)c(CN2CCN(Cc3ccc(OC)c(C)c3C)C(CCO)C2)c1C` (stereo not drawn) gave an inhibition of 5.83%.
With `O=C(Cc1ccccc1)NC(=S)Nc1ccc(N2CCCCC2)cc1` the inhibition was -9.12%.
`CC1(C)CC(=O)c2cnc3nc4ccccc4n3c2C1` showed an inhibition of 0.4%.
For `COc1ccc(-c2nc3ccccc3n2CCC(C)C)cc1OC`, the inhibition was 66.8% (active).
In the case of `O=C(Nn1cnc2ccccc2c1=O)c1ccccc1`, the inhibition was -0.77%.
With `Cc1cc(NC(=O)/C=C/C(=O)N(c2ccccc2C)C(C(=O)NC2CCCC2)c2ccc(F)cc2)no1` (stereo not drawn) the inhibition was 71.3% (active).
With `CCOC(=O)Nc1sc(C(=O)N(C)C)c(C)c1C(=O)OCC` the inhibition was 7.28%.
`O=C(CCNC(=O)Cn1ccc2ccccc2c1=O)NCCC1=CCCCC1` showed an inhibition of -3.42%.
For `CCNS(=O)(=O)c1ccc(NC(=O)Nc2cccc(OC)c2)cc1`, the inhibition was 3.37%.
For `O=C(Cn1c(N2CCN(C/C=C/c3ccccc3)CC2)nc2ccccc21)c1ccccc1`, the inhibition was 53.2% (active).
Work on `Cc1cc(C)cc(C(=O)N(CCc2ccccc2)C2=CC3CCC(C2)N3C)c1` (stereo not drawn) yielded an inhibition of 3.61%.
Work on `O=C(COc1ccc(NC(=O)c2ccccc2[N+](=O)[O-])cc1)c1ccc(F)cc1` yielded an inhibition of -3.68%.
With `COC(=O)c1onc(-c2c(OC)cc(OC)cc2OC)c1C(=O)OC` the inhibition was -8.2%.
Work on `CCOC(=O)c1cccc(NC(=O)CCOc2ccccc2)c1` yielded an inhibition of 9.18%.
For `COC(=O)C[n+]1cccc2ccccc21`, the inhibition was 28.5%.
For `COCCOC(=O)C1=C(C)NC(=O)NC1c1ccc(Cl)cc1` (stereo not drawn), the inhibition was -1.33%.
`Brc1ccc(CSc2ccc(-c3ccco3)nn2)cc1` gave an inhibition of 2%.
In the case of `COc1cccc(-c2nnc(NC(=O)c3ccc(S(=O)(=O)N(CC(C)C)CC(C)C)cc3)o2)c1`, the inhibition was 100% (active).
For `COc1ccc(NS(=O)(=O)c2cc(NC(=O)CC(=O)c3ccc([N+](=O)[O-])cc3)ccc2C)cc1`, the inhibition was 68.3% (active).
`O=c1c(-c2ccccc2)cnc2n1CCS2` showed an inhibition of -5.22%.
For `COc1ccc(NS(=O)(=O)c2cc(NC(=O)C3CCCCC3)ccc2N2CCOCC2)cc1`, the inhibition was 16.6%.
For `CCOc1ccc(Nc2oc(Cc3ccccc3)nc2C#N)cc1`, the inhibition was 99.7% (active).
`Cc1cc(C)n(-c2ccc3nncn3n2)n1` gave an inhibition of -5.45%.
Molecule `CC1=CC=CC2=N/C(=N\S(=O)(=O)c3ccc(F)cc3F)c3ccccc3CN12` has an inhibition of 2.41%.
In the case of `CNC(=O)COc1ccc(S(=O)(=O)Nc2ccccc2)cc1`, the inhibition was -0.21%.
With `CC(C)Cc1nn2c(=O)cc(O)nc2s1` the inhibition was 54.9% (active).
`COc1ccc(CCNC(=O)COC(=O)Cc2cc(OC)c(OC)c(OC)c2)cc1` showed an inhibition of -3.11%.
For `CC1CC(C)CN(CCC(=O)Nc2ccc3c(c2)CCC3)C1` (stereo not drawn), the inhibition was 65.4% (active).
`COCCOC(=O)C1=C(C)N=c2s/c(=C\c3cccs3)c(=O)n2C1c1cccs1` (stereo not drawn) gave an inhibition of 7.92%.
With `COc1ccc(CS(=O)/C(Cl)=C(/Cl)C(=O)Nc2ccc(OC)nc2)cc1` (stereo not drawn) the inhibition was 101% (active).
Work on `CCCCCN(C(=O)NC(=O)Nc1cccc(C)c1C)S(C)(=O)=O` yielded an inhibition of -14.4%.
`Cc1cccc(-n2c(=O)c3c(C)c(C)sc3n(CC(N)=O)c2=O)c1` gave an inhibition of 4.25%.
Molecule `Cc1cccc(C(=O)Nc2ccc3c(c2)C(=O)N(CC(C)C)C3=O)c1` has an inhibition of -9.76%.
For `COc1ccc(CC(=O)N/N=C(\C)c2ccccn2)cc1`, the inhibition was 75.9% (active).
Molecule `COc1ccc(C(=O)CN(C(=O)c2ccc(Cl)cc2)N2C(=O)c3ccccc3C2=O)cc1` has an inhibition of -4.51%.
Molecule `CCCN(CC(=O)Nc1ccccc1C)C(=O)c1cc(=O)[nH]c2ccccc12` has an inhibition of 1.78%.
In the case of `Cc1cc(C(=O)N/N=C/c2cc([N+](=O)[O-])cc(C)c2O)n[nH]1`, the inhibition was 80.3% (active).
`CCC(CC)C(=O)Nc1ccc(S(=O)(=O)Nc2nccs2)cc1` showed an inhibition of 6.97%.
For `CCOC(=O)c1ccc[n+](CC(=O)Nc2ccccc2OC(F)F)c1`, the inhibition was 1.13%.
Work on `CCc1ccc(NC(=O)C(=O)N/N=C(\C)CC(=O)NCCOC)cc1` yielded an inhibition of -2.29%.
Molecule `CCC(Oc1ccccc1)C(=O)NCc1cccnc1` (stereo not drawn) has an inhibition of 3.42%.
Work on `Cc1ccc(NC(=O)C(=O)NCc2ccco2)c(C)c1` yielded an inhibition of -8.28%.
`O=C(/C=C/c1cn(-c2ccccc2)nc1-c1ccc2c(c1)OCCO2)NCCCN1CCOCC1` showed an inhibition of 41.1%.
With `COc1ccc(NC(=O)/C(Cl)=C(/Cl)S(=O)Cc2ccc(C)cc2)cn1` (stereo not drawn) the inhibition was 101% (active).
Work on `Cc1ccc(C(=O)NCC(=O)O)s1` yielded an inhibition of -10.9%.
For `COc1ccccc1Cn1c(C)nnc1-c1cnn(C)c1N`, the inhibition was 0.00407%.
For `CC(O)CNCCOc1cccc(Oc2ccccc2)c1` (stereo not drawn), the inhibition was 95.9% (active).
For `COc1cccc(/C=C2\SC(=N)N(c3ccc(F)cc3)C2=O)c1`, the inhibition was 5.76%.
Molecule `COC(=O)C1=C(C)NC(=O)/C1=C/c1ccc(CNS(=O)(=O)c2ccc(C)cc2)o1` has an inhibition of 15.8%.
For `CC(C)N(Cc1nc(-c2ccc3c(c2)OCO3)no1)CC1CCC(=O)N1` (stereo not drawn), the inhibition was -6.4%.
`CN1C(=O)C(CC(=O)Nc2ccccc2)S/C1=N/c1nccs1` (stereo not drawn) gave an inhibition of -4.38%.
`O=C(CSc1nnc(-c2ccncc2)n1-c1ccc(Cl)cc1)Nc1ccc(C(=O)O)cc1` showed an inhibition of -7.6%.
`CCN(CC)CCNC(=O)Cn1cnc2sc(C)c(S(=O)(=O)N3CCOCC3)c2c1=O` gave an inhibition of -1.31%.
Work on `Cc1cccc(C)c1NC(=O)CSc1ccc([N+](=O)[O-])cn1` yielded an inhibition of -1.31%.
Work on `CN(C)NC(=O)C(NC(=O)c1ccc(N)cc1)C12CC3CC(CC(C3)C1)C2` (stereo not drawn) yielded an inhibition of 3.34%.
For `CC(C)(c1ccccc1)c1ccc(OCCN)cc1`, the inhibition was 51.4% (active).
`CCOc1cnc(C(=O)NNC(=O)c2ccccc2Br)o1` gave an inhibition of -1.9%.
With `COc1ccc(Cl)cc1C(=O)NNC(=S)NC1CCCC1` the inhibition was 17.1%.
Molecule `O=C(NCc1ccccn1)c1cc(Br)ccc1Cl` has an inhibition of 17.5%.
For `O=C(Nc1ccc(Sc2ccc(Br)cc2)cc1)c1ccco1`, the inhibition was -2.45%.
Work on `Cc1nn(-c2ccccc2)c(C)c1/C=N/NC(=O)CSc1nc2ccccc2c(=O)n1-c1ccccc1` yielded an inhibition of 14.7%.
Molecule `O=C(Nc1ccc2nccnc2c1)c1ccco1` has an inhibition of -6.2%.
Molecule `COc1cccc(OC)c1C(=O)NC(=S)NCc1ccco1` has an inhibition of 0.66%.
For `CN1CC(c2ccccc2)C2(COc3ccccc3C2=O)C12C(=O)Nc1ccccc12` (stereo not drawn), the inhibition was 62.6% (active).
For `COc1cc(CNC2CCCCC2)c(Br)cc1OC1CCCC1`, the inhibition was 60.8% (active).
Work on `COc1cc(NS(=O)(=O)c2ccccc2)ccc1-n1nc(C)cc1C` yielded an inhibition of -5.46%.
`CCOC(=O)c1cnc(-n2nc(C)cc2C)nc1Nc1cccc(C(C)=O)c1` showed an inhibition of 4.22%.
For `Cn1cc(CN2CCCC(CO)C2)c(-c2ccc(Oc3ccccc3)cc2)n1` (stereo not drawn), the inhibition was 88.6% (active).
`Cc1c(Br)ccc(NC(=O)COc2ccccc2C(N)=O)c1C` showed an inhibition of 2.06%.
With `Cc1[nH]c2c(C(=O)N3CCCC(CCC(=O)NCc4ccccc4F)C3)cccc2c1C` (stereo not drawn) the inhibition was 3.43%.
In the case of `Cc1cc(C(=O)CC#N)c(C)n1-c1c(C)n(C)n(-c2ccccc2)c1=O`, the inhibition was -0.96%.
In the case of `CCCCOc1ccc(N(CC(=O)NC(C)C)C(=O)CCC(=O)Nc2ccccn2)cc1`, the inhibition was 0.57%.
`COc1ccccc1NC(=O)COc1ccc(C(=O)OCC(=O)N(C(C)C)C(C)C)cc1OC` showed an inhibition of -1.06%.
For `CCN(CC(=O)Nc1ccc(Cl)c(S(=O)(=O)N(C)C)c1)Cc1nc2ccccc2c(=O)[nH]1`, the inhibition was -6.29%.
`CC1CCN(S(=O)(=O)c2ccc3ncn(CC(=O)N(C)C4CCCCC4)c(=O)c3c2)CC1` gave an inhibition of -0.9%.
For `CCCCNS(=O)(=O)c1ccc2nc(SCC(=O)Nc3cc(C)cc(C)c3)[nH]c2c1`, the inhibition was -3.48%.
Work on `O=C(COc1ccccc1Cl)Nc1ccc(C(=O)c2ccc(C(=O)O)cc2)cc1` yielded an inhibition of 0.1%.
Work on `Cc1cc(C)nc(NS(=O)(=O)c2ccc(N/C=C\C(=O)c3cccs3)cc2)n1` yielded an inhibition of 4.34%.
Work on `COc1ccccc1NC(=O)c1c(Br)cnn1C` yielded an inhibition of -1.37%.
